Laboratory results: PubChem BioAssay AID1159580 (chemical genetic matrix, 2015)
The campaign covered roughly 5,500 compounds. About 2,000 (36%) were called active. Not shown: some 18% with an inconclusive outcome. Cut-off read from the data, not from the text of the source: active = normalized growth mostly below about 0.91 (no sharp cut-off); inconclusive = no clear call, values can overlap the other calls; inactive = mostly above about 0.92. The list shows a part of the results.

Test: chemical genetic growth profiling, strain panel (AID 1159580);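 note: tested at 20 µM; growth read once vehicle control cultures reached saturation at 30 °C; 1 = growth at the plate median or of vehicle wells; lower values mean less growth of the strain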
Conditions: S. cerevisiae deletion strains, growth OD

Measured: normalized growth

CCN(CC)CCOCCOC(=O)C1(c2ccccc2)CCCC1
inactive: locus YAL013W, strain DEP1, stronger effect = lower value 0.986 | locus YAL021C, strain ccr4, stronger effect = lower value 0.986 | locus YAL026C, strain drs2, stronger effect = lower value 0.995 | locus YAL030W, strain snc1, stronger effect = lower value 0.992 | locus YAL040C, strain CLN3, stronger effect = lower value 0.988 | locus YBL061C, strain skt5, stronger effect = lower value 0.996 | locus YBR009C, strain hhf1, stronger effect = lower value 0.997 | locus YBR023C, strain chs3, stronger effect = lower value 0.987 | locus YBR171W, strain sec66, stronger effect = lower value 0.987 | locus YBR231C, strain swc5, stronger effect = lower value 0.982 | locus YBR279W, strain paf1, stronger effect = lower value 0.995 | locus YCL011C, strain gbp2, stronger effect = lower value 0.99 | locus YCL016C, strain dcc1, stronger effect = lower value 0.998 | locus YCL061C, strain MRC1 (second series), stronger effect = lower value 0.994 | locus YCL061C, strain MRC1, stronger effect = lower value 0.989 | locus YCL069W, strain vba3, stronger effect = lower value 0.994 | locus YCR088W, strain abp1, stronger effect = lower value 0.981 | locus YDL005C, strain med2, stronger effect = lower value 0.988 | locus YDL040C, strain nat1, stronger effect = lower value 0.998 | locus YDR001C, strain nth1, stronger effect = lower value 0.999 | locus YDR069C, strain doa4, stronger effect = lower value 0.984 | locus YDR137W, strain rgp1, stronger effect = lower value 0.981 | locus YDR150W, strain NUM1, stronger effect = lower value 0.995 | locus YDR159W, strain sac3, stronger effect = lower value 0.99 | locus YDR195W, strain ref2 0.966 | locus YDR297W, strain sur2, stronger effect = lower value 0.989 | locus YDR334W, strain swr1, stronger effect = lower value 0.995 | locus YDR335W, strain msn5, stronger effect = lower value 0.996 | locus YDR392W, strain spt3, stronger effect = lower value 1.01 | locus YEL003W, strain gim4, stronger effect = lower value 0.999 | locus YEL037C, strain rad23, stronger effect = lower value 0.999 | locus YEL061C, strain CIN8 (second series), stronger effect = lower value 0.999 | locus YER002W, strain NOP16, stronger effect = lower value 1 | locus YER015W, strain faa2, stronger effect = lower value 0.992 | locus YER016W, strain bim1, stronger effect = lower value 0.995 | locus YER111C, strain swi4, stronger effect = lower value 0.985 | locus YER155C, strain BEM2 (second series), stronger effect = lower value 0.992 | locus YFR010W, strain ubp6, stronger effect = lower value 1 | locus YGL167C, strain pmr1, stronger effect = lower value 0.991 | locus YGL173C, strain kem1, stronger effect = lower value 0.999 | locus YGL227W, strain vid30, stronger effect = lower value 0.981 | locus YGL240W, strain doc1, stronger effect = lower value 0.998 | locus YGL253W, strain hxk2, stronger effect = lower value 0.989 | locus YGR078C, strain PAC10, stronger effect = lower value 0.972 | locus YGR229C, strain SMI1, stronger effect = lower value 0.979 | locus YHR013C, strain ard1, stronger effect = lower value 0.969 | locus YHR027C, strain rpn1, stronger effect = lower value 0.996 | locus YHR030C, strain SLT2, stronger effect = lower value 0.967 | locus YHR079C, strain IRE1, stronger effect = lower value 0.975 | locus YHR142W, strain chs7, stronger effect = lower value 0.99 | locus YJL092W, strain hpr5, stronger effect = lower value 0.997 | locus YJL095W, strain BCK1 (second series), stronger effect = lower value 0.992 | locus YJL095W, strain BCK1, stronger effect = lower value 0.966 | locus YJL115W, strain asf1, stronger effect = lower value 0.996 | locus YJL129C, strain trk1, stronger effect = lower value 0.994 | locus YJL154C, strain vps35, stronger effect = lower value 0.998 | locus YJL164C, strain tpk1, stronger effect = lower value 0.977 | locus YJL166W, strain qcr8, stronger effect = lower value 0.997 | locus YJL187C, strain SWE1, stronger effect = lower value 0.996 | locus YJR066W, strain TOR1, stronger effect = lower value 0.917 | locus YJR075W, strain HOC1, stronger effect = lower value 0.99 | locus YKL160W, strain elf1, stronger effect = lower value 1 | locus YKR026C, strain gcn3, stronger effect = lower value 0.98 | locus YKR091W, strain srl3, stronger effect = lower value 0.992 | locus YLL001W, strain dnm1, stronger effect = lower value 0.994 | locus YLL026W, stronger effect = lower value 0.99 | locus YLL041C, strain sdh2, stronger effect = lower value 1 | locus YLR027C, strain aat2, stronger effect = lower value 0.993 | locus YLR113W, strain HOG1, stronger effect = lower value 0.931 | locus YLR221C, strain rsa3, stronger effect = lower value 0.987 | locus YLR258W, strain gsy2, stronger effect = lower value 0.979 | locus YLR262C, strain YPT6 (second series), stronger effect = lower value 0.947 | locus YLR320W, strain mms22, stronger effect = lower value 0.99 | locus YLR342W, strain FKS1, stronger effect = lower value 0.987 | locus YLR357W, strain rsc2, stronger effect = lower value 0.975 | locus YLR370C, strain arc18, stronger effect = lower value 0.998 | locus YLR384C, strain iki3, stronger effect = lower value 0.992 | locus YML120C, strain ndi1, stronger effect = lower value 0.989 | locus YMR058W, strain fet3, stronger effect = lower value 0.999 | locus YMR125W, strain sto1, stronger effect = lower value 0.987 | locus YMR129W, stronger effect = lower value 0.997 | locus YMR205C, strain PFK2, stronger effect = lower value 0.986 | locus YMR231W, strain pep5, stronger effect = lower value 0.996 | locus YMR307W, strain GAS1, stronger effect = lower value 0.986 | locus YNL071W, strain lat1, stronger effect = lower value 1.02 | locus YNL175C, strain NOP13, stronger effect = lower value 1.02 | locus YNL183C, strain NPR1, stronger effect = lower value 0.915 | locus YNL197C, strain WHI3, stronger effect = lower value 0.994 | locus YNL209W, strain ssb2, stronger effect = lower value 0.998 | locus YNL224C, strain SQS1, stronger effect = lower value 1 | locus YNL248C, strain rpa49, stronger effect = lower value 1.01 | locus YNL322C, strain KRE1 (second series), stronger effect = lower value 0.99 | locus YNL322C, strain KRE1, stronger effect = lower value 1.01 | locus YNR049C, strain mso1, stronger effect = lower value 0.989 | locus YOR001W, strain rrp6, stronger effect = lower value 0.994 | locus YOR070C, strain gyp1, stronger effect = lower value 0.999 | locus YOR080W, strain dia2, stronger effect = lower value 0.989 | locus YOR083W, strain WHI5 (second series), stronger effect = lower value 0.996 | locus YOR083W, strain WHI5, stronger effect = lower value 1 | locus YOR106W, strain vam3, stronger effect = lower value 1.02 | locus YOR231W, strain MKK1, stronger effect = lower value 0.983 | locus YOR265W, strain rbl2, stronger effect = lower value 0.988 | locus YOR270C, strain vph1, stronger effect = lower value 0.999 | locus YOR290C, strain snf2, stronger effect = lower value 0.992 | locus YPL051W, strain arl3, stronger effect = lower value 0.989 | locus YPL055C, strain LGE1, stronger effect = lower value 0.996 | locus YPL078C, strain atp4, stronger effect = lower value 0.994 | locus YPL106C, strain sse1, stronger effect = lower value 0.995 | locus YPL240C, strain hsp82, stronger effect = lower value 0.995 | locus YPL241C, strain CIN2, stronger effect = lower value 0.995 | locus YPL256C, strain CLN2, stronger effect = lower value 0.959
